High-throughput results from PubChem BioAssay.
Hits are enriched below; roughly 1.5% of the tested compounds scored in any of these assays.
Six1-Eya2 inh: inhibitors of human Six1/Eya2 interaction; Q15475+O00167; AlphaScreen GST-Six1/His-Eya2 binding, biochemical; stronger effect = lower value; activity change, % (concentration not given with the values); hit rate 0.56% among 360,000; in the data active = activity change below about -65%; inconclusive = mostly about -30% to -63%
Target sequence (O00167 whole entry, looked up): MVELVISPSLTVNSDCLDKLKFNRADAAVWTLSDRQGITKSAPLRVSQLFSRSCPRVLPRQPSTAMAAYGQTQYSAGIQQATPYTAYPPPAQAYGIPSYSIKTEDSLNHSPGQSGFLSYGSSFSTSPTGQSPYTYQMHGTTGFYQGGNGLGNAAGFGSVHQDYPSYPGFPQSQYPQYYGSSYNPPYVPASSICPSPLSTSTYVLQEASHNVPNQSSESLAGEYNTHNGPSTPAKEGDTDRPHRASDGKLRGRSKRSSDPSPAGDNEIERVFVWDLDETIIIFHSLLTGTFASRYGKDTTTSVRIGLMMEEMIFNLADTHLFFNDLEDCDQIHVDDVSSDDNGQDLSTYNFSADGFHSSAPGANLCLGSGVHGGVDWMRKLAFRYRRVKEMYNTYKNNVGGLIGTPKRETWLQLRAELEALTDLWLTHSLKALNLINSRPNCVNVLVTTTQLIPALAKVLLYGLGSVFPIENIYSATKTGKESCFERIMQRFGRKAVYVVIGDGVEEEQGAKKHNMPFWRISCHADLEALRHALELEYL
Target sequence (Q15475 whole entry, looked up): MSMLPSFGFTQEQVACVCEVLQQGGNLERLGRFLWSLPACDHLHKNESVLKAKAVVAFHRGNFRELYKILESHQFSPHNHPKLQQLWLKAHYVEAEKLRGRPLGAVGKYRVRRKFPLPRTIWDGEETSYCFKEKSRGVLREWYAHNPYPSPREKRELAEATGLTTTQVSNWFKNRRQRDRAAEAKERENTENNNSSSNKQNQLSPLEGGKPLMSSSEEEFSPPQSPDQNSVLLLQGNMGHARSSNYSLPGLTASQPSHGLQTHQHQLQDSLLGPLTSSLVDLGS
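AlphaScreen luminescence read after one hour at 37 °C in darkness. Pin-transferred compounds met GST-Six1 and His-Eya2 protein (5X stock 250 nM/500 nM) plus glutathione donor and Ni-chelate acceptor beads (5X, 50 ug/mL).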
rTrxR1 inhibitor: rat TrxR1 inhibition; recombinant rTrxR1, NADPH fluorescence consumption, selenite substrate; O89049; hit rate 1% among 390,000; Potency, µM (top dose mostly 114 µM), usual class: inhibitors; note: nearly all actives have a fitted effect of over 65% in size
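Rat TrxR1 (90 nM in the dispensed reagent) was pre-reduced with 400 uM NADPH for 5 min at room temperature, then incubated with compound for 15 min. After 400 uM selenite was added, NADPH fluorescence (Ex 340/Em 450 nm) was followed for 8 min.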
TrxR1 substrate: rat thioredoxin reductase 1 substrate activity | AID 588456 | hit rate 0.01% among 390,000 | purified TrxR1 substrate turnover, NADPH consumption readout | Potency, µM (titrated, usually from 114 µM) | O89049; note: nearly all actives have a fitted effect of over 50% in size
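Rat TrxR1, dispensed at 90 nM, was prereduced with 400 uM NADPH (final) for 5 min at ~22 deg C, then incubated with compound 15 min before 400 uM selenite. A first-read NADPH fluorescence drop versus no-compound background flagged substrates.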
Eya2 inh: blocks the phosphatase activity of human Eya2; O00167; hit rate 0.006% among 330,000; Potency, µM (doses to about 76.9 µM), usual class: inhibitors; AID 488837; recombinant Eya2, OMFP fluorescence dephosphorylation (OMFP is methylfluorescein phosphate)
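Eya2 (0.2 uM) preincubated 10 min at ambient with compound, then OMFP substrate added at 50 uM; 10 min reaction in 50 mM HEPES pH 7.5, 50 mM NaCl, 5 uM MgCl2, 0.05% BSA, 1 mM DTT. Fluorescence read at Ex 485/Em 525 nm.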
CtBP-E1A inh: inhibitors of CtBP/E1A interaction; AlphaScreen GST-E1A/His-CtBP binding, 1536-well; stronger effect = lower value; activity change, % (no concentration beside the values); hit rate 0.49% among 340,000; in the data active = activity change below about -65%; inconclusive = mostly about -30% to -63%
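Homogeneous bead-based format: GST-tagged E1A captured on glutathione donor beads, His-tagged CtBP on nickel acceptor beads; compounds precede bead addition by 2 h at 37 °C.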
GALK inhibitor: inhibitors of human galactokinase; P51570; Purified GALK, Kinase-Glo residual ATP luminescence; Potency, µM (titrated, usually from 57.5 µM), actives largely listed as inhibitors; hit rate 0.007% among 270,000
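Galactose (100 uM) and ATP (35 uM) were turned over by 5 nM GALK for 1 h at RT. Kinase-Glo Plus then converted the remaining ATP into a luminescent signal.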
Of the large screens only hits and unclear results are named; the others gave an inactive call. Unless noted, calls come from the whole dose curve; as a rule, active = well fitted curve in the direction sought with a large enough effect; inconclusive = small, poorly fitted or top-dose-only effect, or another doubt; inactive = no such curve, though single readings can be large; an effect the other way counts as inactive or inconclusive.

CN(C)c1ccc(CN2CCC(C(=O)NC(c3ccc(F)cc3)c3ccc4ccccc4n3)CC2)cc1 (stereo not given)	Six1-Eya2 inh -66, CtBP-E1A inh inconclusive (no result: rTrxR1 inhibitor, TrxR1 substrate, Eya2 inh, GALK inhibitor)
O=C1/C(=C/c2ccc(O)c(O)c2)SC(=S)N1Nc1ccccc1	none
CC(=O)N1CCC2(CC1)C(C#N)=C(N)OC1=C2C(=O)CC(C)(C)C1	none
Cc1ccc2nc(N(CCN3CCOCC3)C(=O)CCS(=O)(=O)c3ccccc3)sc2c1	none (no result: GALK inhibitor)
O=C(CNC(=O)c1ccc(Cl)cc1)OCc1cc(=O)n2ccsc2n1	none (no result: Six1-Eya2 inh, Eya2 inh, CtBP-E1A inh, GALK inhibitor)
CCOc1ccc(C(=O)N2CCN(Cc3cc(=O)n4nc(-c5ccccc5Cl)sc4n3)CC2)cc1	none (no result: Six1-Eya2 inh, Eya2 inh, CtBP-E1A inh, GALK inhibitor)
O=C(N/N=C/c1cc(Br)ccc1O)C(c1ccncc1)N1CCOCC1 (stereo not given)	Six1-Eya2 inh -89
COc1ccc(Cn2c(CCC(=O)Nc3cc(OC)c(OC)c(OC)c3)nc3cccnc32)cc1	none (no result: Six1-Eya2 inh, Eya2 inh, CtBP-E1A inh, GALK inhibitor)
CCc1ccc(-c2nc(CS(=O)CC(=O)NCCCN3CCOCC3)c(C)o2)cc1 (stereo not given)	rTrxR1 inhibitor 20µM
Cc1oc(-c2ccc(Cl)cc2)nc1CS(=O)CC(=O)NCc1ccccn1 (stereo not given)	rTrxR1 inhibitor 18µM
Cc1oc(-c2ccc(Cl)cc2)nc1CS(=O)CC(=O)NCc1ccccc1 (stereo not given)	rTrxR1 inhibitor inconclusive
O=C(O)c1ccc2c(c1)C1C=CCC1C(c1ccncc1)N2 (stereo not given)	none
Cc1cc(Nc2c(C)n(C)n(-c3ccccc3)c2=O)n2c(nc3ccccc32)c1C#N	rTrxR1 inhibitor 35µM
O=c1c2ccccc2nc(/C=C/c2cccnc2)n1Cc1ccccc1	Six1-Eya2 inh -71
COC(=O)CSc1nc2c(c(-c3ccc(O)cc3)c1C#N)CCCC2	none
O=[N+]([O-])c1ccc2c(c1)S(=O)(=O)C=C2	rTrxR1 inhibitor 2.12µM (no result: Six1-Eya2 inh, CtBP-E1A inh, GALK inhibitor)
CCN1c2ccccc2-c2nc(SCC(=O)NCc3ccc(C)cc3)ncc2S1(=O)=O	none (no result: Six1-Eya2 inh, Eya2 inh, CtBP-E1A inh, GALK inhibitor)
COc1cccc(/C=N/n2c(-c3n[nH]c4c3CCC4)n[nH]c2=S)c1O	Six1-Eya2 inh inconclusive, CtBP-E1A inh inconclusive (no result: GALK inhibitor)
O=C(C1CCCCC1)N(Cc1cccnc1)c1nc2c(F)cc(F)cc2s1	none (no result: Six1-Eya2 inh, Eya2 inh, CtBP-E1A inh, GALK inhibitor)
CCc1ccc(-c2nc(CS(=O)CC(=O)NCc3ccccc3)c(C)o2)cc1 (stereo not given)	rTrxR1 inhibitor 32µM
O=C(CCl)Nc1cccc(-c2cnc3ccccc3n2)c1	rTrxR1 inhibitor 20µM
COc1cc2nc(=S)n(CCCN3CCOCC3)c(N)c2cc1OC	Six1-Eya2 inh -85, CtBP-E1A inh -88
CCN(CC)c1ccc(/C=N/Nc2cccc(C)c2)c(O)c1	Six1-Eya2 inh inconclusive, rTrxR1 inhibitor 22.4µM
O=C(Nc1ccccc1Cl)C1CCN(c2nc3ccccc3nc2C(F)(F)F)CC1	none (no result: Six1-Eya2 inh, Eya2 inh, CtBP-E1A inh, GALK inhibitor)
CS(=O)(=O)c1nc(S(=O)(=O)c2ccc(Cl)cc2)c(N2CCC(C(N)=O)CC2)s1	rTrxR1 inhibitor 32µM
CC(=O)N1N=C(c2ccco2)CC1c1ccco1 (stereo not given)	none
O=C(Nc1ccc(N2CCOCC2)nc1N1CCOCC1)c1cccc(C(F)(F)F)c1	none
Cc1ccc(-n2nc(-c3ccco3)cc2C(=O)O)cc1	rTrxR1 inhibitor inconclusive
COc1ccc(OC)c(NC(=O)CN2C(=O)CC(C)Sc3ccccc32)c1 (stereo not given)	none (no result: Six1-Eya2 inh, Eya2 inh, CtBP-E1A inh, GALK inhibitor)
Cc1ccc(Nc2c(-c3ccccn3)nc3cc(C)ccn23)cc1	Six1-Eya2 inh -82, CtBP-E1A inh -93
S=c1[nH]nc(-c2ccccn2)n1/N=C/c1cccs1	Six1-Eya2 inh inconclusive, rTrxR1 inhibitor inconclusive
O=C(O)c1ccc(/C=C2\SC(=S)N(Nc3ccccc3)C2=O)cc1	rTrxR1 inhibitor 50µM
Cc1ccc(-c2nc3nc(C)cc(C)n3c2Nc2ccc3c(c2)OCCO3)cc1	none (no result: Six1-Eya2 inh, Eya2 inh, CtBP-E1A inh, GALK inhibitor)
Cc1ccc(Nc2c(-c3ccccn3)nc3ccc(C)cn23)cc1	Six1-Eya2 inh -93 (no result: CtBP-E1A inh)
Cc1ccc(-c2nc3ncccn3c2Nc2ccc3c(c2)OCCO3)o1	rTrxR1 inhibitor 40µM
O=C(O)c1ccccc1SC1CC(=O)N(c2ccc3c(c2)OCO3)C1=O (stereo not given)	rTrxR1 inhibitor 40µM
O=C(Cn1cc2c(n1)CCCC2)Nc1cc(C(F)(F)F)ccc1Cl	none (no result: Six1-Eya2 inh, Eya2 inh, CtBP-E1A inh, GALK inhibitor)
CCOc1cc(NC(=S)NCCCN2CCOCC2)c(OCC)cc1NC(=O)CC(C)C	rTrxR1 inhibitor 22µM
COc1ccc(NC(=O)C(Cl)=C(Cl)Cl)cn1	none
